# About 83,000 compounds went through this panel and 20% of them were active in at least one assay; those are over-represented in the sample as a whole.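 How to read the values: 0–100, growth inhibition (40 = 60% inhibited); 0, no net growth; -100 to 0, cell death (-40 = 40% of starting cells died; -100 = all dead).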 A number with no mark means an inactive call. Activity calls are given as the source filed them. How the source made its calls: active means growth percent below 10; inactive means the rest.
# What was measured:
# Experiment in all cases: NCI-60 one-dose screen, 48 h (100 = growth as untreated, 0 = no growth, -100 = all killed)
# Conditions in all cases: 10 µM
# SR leukemia = system: SR leukemia
# RPMI-8226 leukemia = system: RPMI-8226 leukemia
# OVCAR-8 ovarian = system: OVCAR-8 ovarian
# OVCAR-5 ovarian = system: OVCAR-5 ovarian
# OVCAR-4 ovarian = system: OVCAR-4 ovarian
# SK-OV-3 ovarian = system: SK-OV-3 ovarian
# IGROV1 ovarian = system: IGROV1 ovarian
# OVCAR-3 ovarian = system: OVCAR-3 ovarian
# HS 578T breast = system: HS 578T breast
# NCI/ADR-RES ovarian = system: NCI/ADR-RES ovarian
# T-47D breast = system: T-47D breast
# MDA-MB-435 melanoma = system: MDA-MB-435 melanoma
# SW-620 colon = system: SW-620 colon
# MCF7 breast = system: MCF7 breast
# HCT-116 colon = system: HCT-116 colon
# HCC-2998 colon = system: HCC-2998 colon
# KM12 colon = system: KM12 colon
# BT-549 breast = system: BT-549 breast
Compound,growth (SR leukemia),growth (RPMI-8226 leukemia),growth (OVCAR-8 ovarian),growth (OVCAR-5 ovarian),growth (OVCAR-4 ovarian),growth (SK-OV-3 ovarian),growth (IGROV1 ovarian),growth (OVCAR-3 ovarian),growth (HS 578T breast),growth (NCI/ADR-RES ovarian),growth (T-47D breast),growth (MDA-MB-435 melanoma),growth (SW-620 colon),growth (MCF7 breast),growth (HCT-116 colon),growth (HCC-2998 colon),growth (KM12 colon),growth (BT-549 breast)
COc1nc2c(c(=O)n1C)CN(c1ccccc1)C(=O)C(C)N2 (configuration not stated),93.6%,96%,93.4%,93.2%,91.9%,107%,106%,112%,105%,91%,95.5%,103%,99.9%,94.5%,95.4%,94.5%,105%,
CCN1CC(CCN2CCOCC2)C(C(c2ccccc2)c2ccccc2)C1=O (configuration not stated),94%,113%,99.9%,110%,113%,115%,127%,112%,104%,98.8%,99.6%,99.3%,,97.9%,114%,105%,117%,109%
CC(=O)Nc1cc2c(cc1Cl)Cc1cc(Cl)ccc1-2,80.1%,111%,88.2%,83.7%,83.9%,96%,72.4%,103%,78.6%,97%,29.2%,98.4%,,40.1%,99.3%,65.6%,87.4%,99.2%
CCN(CC)CCNc1ccc(C)c2sc3cc(Cl)ccc3c(=O)c12,-30.4% (active),-4.34% (active),45.9%,64.3%,52.1%,64.2%,20.4%,59.1%,43.3%,51.1%,33.1%,-44.8% (active),2.58% (active),19.8%,11.4%,23.3%,,
O=C1Cc2cc(CCN3CCN(c4nsc5ccccc45)CC3)c(Cl)cc2N1,86%,78.9%,93.7%,108%,84.1%,121%,101%,97.6%,103%,98.4%,55.2%,90.9%,,86.1%,98.8%,120%,98.1%,92.6%
COc1cc2cc(Oc3ccc(NC(=O)c4cccc(C(F)(F)F)c4)cc3)c(C)nc2cc1OC,28%,17.5%,42.5%,70.2%,43.2%,23.4%,36.1%,15%,41.2%,26%,91.6%,24.5%,,31%,18.1%,62.3%,,16.3%
CN(C)CCCOc1ccc(OCCCN(C)C)c2c1C(=O)c1ccccc1C2=O,2.73% (active),-20.6% (active),7.14% (active),8.93% (active),2.16% (active),13.8%,3.65% (active),3.4% (active),23%,96.1%,-5.61% (active),3.12% (active),3.12% (active),8.41% (active),8.36% (active),16.7%,6.87% (active),
O=C(CCCCC(=O)Oc1c(Cl)cc(Cl)cc1[N+](=O)[O-])Oc1c(Cl)cc(Cl)cc1[N+](=O)[O-],85.4%,92.9%,106%,109%,104%,103%,101%,105%,105%,102%,102%,103%,112%,86.3%,101%,103%,99.7%,
Nc1nccc(OCCO)n1,95.9%,108%,109%,101%,109%,102%,107%,105%,107%,103%,94.1%,104%,107%,91.2%,97.8%,97.4%,97.8%,
C[n+]1c2ccccc2nc2ccccc21,25.9%,-17.2% (active),10.3%,42.1%,21.9%,52%,11%,4.06% (active),-12.1% (active),8.6% (active),1.26% (active),-40.9% (active),11.2%,-19.4% (active),-15.5% (active),50.6%,30.4%,
Cc1c2c(nn1C(=O)c1nn(-c3ccc(Cl)cc3)cc1O)-c1ccccc1CC2,-39.9% (active),-35.3% (active),6.41% (active),40.8%,15.6%,13%,17.8%,-3.9% (active),71.5%,6% (active),1.65% (active),34.3%,32.4%,12.4%,7.08% (active),9.3% (active),29.5%,
CCN(CCCNc1cc2c(c(N)c1S(=O)(=O)O)C(=O)c1ccccc1C2=O)c1ccccc1,118%,101%,96.4%,107%,109%,100%,114%,111%,93.5%,99.8%,93.1%,106%,,107%,90%,108%,107%,89.2%
C/C=C/CSC(C)(C)C(=O)NC,109%,99.8%,98.4%,113%,117%,95.6%,115%,108%,99.5%,108%,100%,106%,104%,93.8%,91.2%,101%,102%,
CN(C)CCCSc1ccccc1NC1=C(Cl)C(=O)C(Nc2ccccc2SCCCN(C)C)=C(Cl)C1=O,2.97% (active),45.8%,-26.5% (active),33.4%,-95.3% (active),93.6%,-63.5% (active),-93% (active),87.1%,72.4%,-42.8% (active),92.1%,-34.3% (active),-50% (active),4.82% (active),103%,80.2%,
CCN1CCN(CCC(=O)Nc2cccc(-n3cc(-c4ccncc4)c(-c4ccc(Cl)c(OC)c4)n3)c2)CC1,-12.3% (active),-38.8% (active),24.2%,37.6%,43.1%,39.2%,47.2%,7.41% (active),13.1%,15.2%,38.8%,-47% (active),,15.5%,5.22% (active),43.8%,15.7%,39.2%
COc1ccc(N(C)c2ncnc3occ(C)c23)cc1,-36.1% (active),-36.1% (active),-21.9% (active),28.1%,40.2%,19.9%,-11.1% (active),-39.9% (active),110%,-16.2% (active),67.1%,7.12% (active),33.9%,9.66% (active),-11.9% (active),7.26% (active),-33.2% (active),
Cc1n[nH]c(C)c1N=Nc1cccc2c1C(=O)c1ccccc1C2=O,91.4%,104%,91.3%,91.8%,89.5%,93.6%,84.1%,106%,96.7%,,79.3%,107%,84.6%,81%,77.8%,96.1%,99.5%,100%
